# Source: PubChem BioAssay (EPA / NIEHS)
# Calls of active or inactive are those of the source. The calls were made as follows: active = hit-call score of the fitted dose curve at least 0.9, where 1 is the maximum; inactive = score below 0.9.
# Columns and labels:
# [1] = APR_HepG2_CellCycleArrest_24hr: Apredica 24-hour HepG2 Assay for Cell Cycle Arrest (AID 2282905); settings: imaging, actives raise or lower the signal;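 also: cell cycle arrest scored as ratio of 2N to 4N nuclear DNA content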
# In short: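 HepG2 cells were exposed to compounds at 0.39–200 uM (ten concentrations, duplicate) in 0.5% v/v DMSO for 24 hr. After formaldehyde fixation and Triton permeabilization, Hoechst 33342-stained nuclei were imaged at 20x; DNA content was quantified, with bidirectional fitting against DMSO.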
# [2] = APR_HepG2_StressKinase_1hr: Apredica 1-hour HepG2 Assay for Stress Kinase (AID 2282906); settings: HepG2 stress kinase (phospho-c-Jun) imaging, actives raise or lower the signal
# In short: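 HepG2 cells dosed 0.39-200 uM (0.5% DMSO) for 1 h, then formaldehyde-fixed. Stress kinase read by phospho-c-Jun immunofluorescence using high-content imaging; bidirectional fit vs DMSO.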
# [3] = APR_HepG2_NuclearSize_24hr: Apredica 24-hour HepG2 Assay for Nuclear Size (AID 2282907); settings: high-content imaging, actives raise or lower the signal
# In short: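 HepG2 human liver cells were exposed for 24 hr to compounds at 0.39–200 uM (ten concentrations, duplicate) in 0.5% v/v DMSO. They were then formaldehyde-fixed, Triton-permeabilized and Hoechst 33342-stained, and nuclear diameter was imaged at 20x. Bidirectional fits were made against DMSO.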
# [4] = APR_HepG2_CellLoss_24hr: Apredica 24-hour HepG2 Assay for Cell Loss (AID 2282908); settings: high-content imaging;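 as to AC50: fit in both directions so a hit may be cell loss or gain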
# In short: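 Compounds were tested at 0.39–200 uM in duplicate with 0.5% v/v DMSO final. Cells were then fixed in 3.7% formaldehyde, Hoechst 33342 nuclei were imaged at 20x by HCS, and cell number was fitted bidirectionally against DMSO.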
# [5] = APR_HepG2_MicrotubuleCSK_24hr: Apredica 24-hour HepG2 Assay for Microtubule CSK Stabilty (AID 2282909); settings: HepG2 microtubule cytoskeleton imaging, actives raise or lower the signal
# In short: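 HepG2 cells exposed 24 h to compounds at 0.39–200 uM (duplicate, 0.5% v/v DMSO final), then fixed, permeabilized and immunostained for alpha-tubulin with Hoechst 33342. Cytoskeleton imaged at 20x; bidirectional fit versus DMSO baseline.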
# [6] = APR_HepG2_MitoMembPot_24hr: Apredica 24-hour HepG2 Assay for Mitochondrial Membrane Potential (AID 2282911); settings: imaging, actives raise or lower the signal
# In short: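 Mitochondrial dye uptake (MitoTracker Red CMXRos, 250 nM, 30 min pre-fixation) in HepG2 after 24 hr compound exposure, 0.39–200 uM; ArrayScan images at 20x, activity fitted in both directions relative to DMSO.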
# [7] = APR_HepG2_MitoMass_24hr: Apredica 24-hour HepG2 Assay for Mitochondrial Mass (AID 2282912); settings: high-content imaging, actives raise or lower the signal
# In short: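 Human HepG2 liver cells were exposed for 24 hr to compounds at 0.39–200 uM (duplicates, 0.5% v/v DMSO final). They were stained live with 250 nM MitoTracker Red CMXRos for 30 min, fixed in 3.7% formaldehyde, and imaged by HCS fluorescence; signals were fitted bidirectionally against DMSO.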
# [8] = APR_HepG2_p53Act_24hr: Apredica 24-hour HepG2 Assay for p53 Activation (AID 2282913); settings: high-content imaging, actives raise or lower the signal;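 also: p53 protein immunofluorescence averaged per cell in HepG2 with Hoechst nuclei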
# In short: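 Following 24 hr dosing of HepG2 at 0.39–200 uM, the cells undergo formaldehyde fixation, Triton permeabilization and multiplexed antibody labeling that includes p53 (Cy5). Signal from the imaging is referenced to DMSO solvent controls.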
# [9] = APR_HepG2_CellCycleArrest_72hr: Apredica 72-hour HepG2 Assay for Cell Cycle Arrest (AID 2282914); settings: high-content imaging, actives raise or lower the signal
# In short: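 Using multiplexed high-content imaging, HepG2 nuclei stained with Hoechst 33342 (2 ug/mL) were analysed for DNA content after fixation and permeabilization. Treatment lasted 72 hr across 0.39–200 uM in duplicate with final DMSO 0.5% v/v; DMSO served as negative control.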
# [10] = APR_HepG2_CellLoss_72hr: Apredica 72-hour HepG2 Assay for Cell Loss (AID 2282915); settings: high-content imaging
# In short: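 HepG2 cells exposed 72 h to compound at 0.39–200 uM (10 concentrations, duplicate) in 0.5% DMSO. Fixed with 3.7% formaldehyde and Hoechst 33342-stained. Imaged at 20x; nuclear count gives cell number, fitted bidirectionally versus DMSO.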
# [11] = APR_HepG2_P-H2AX_72hr: Apredica 72-hour HepG2 Assay for H2AX Phosphorylation (AID 2282916); settings: imaging, actives raise or lower the signal;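 also: phospho-histone H2A.x immunostain intensity per cell marking DNA damage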
# In short: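 HepG2 human liver cells were exposed for 72 hr to compounds at 0.39–200 uM (10 concentrations, duplicate per plate) in 0.5% v/v DMSO. Fixed, permeabilized cells were immunolabeled for phospho-histone H2A.x with Hoechst 33342 and imaged by HCS fluorescence; bidirectional fit versus DMSO.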
# [12] = APR_HepG2_MitoMembPot_72hr: Apredica 72-hour HepG2 Assay for Mitochondrial Membrane Potential (AID 2282917); settings: imaging, actives raise or lower the signal
# In short: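 HepG2 cells dosed 72 hr with compound at 0.39–200 uM in duplicate, 0.5% v/v DMSO final. Mitochondria stained with 250 nM MitoTracker Red CMXRos for 30 min before formaldehyde fixation, imaged by high-content fluorescence; bidirectional fit versus DMSO.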
# [13] = APR_HepG2_MitoticArrest_72hr: Apredica 72-hour HepG2 Assay for Mitotic Arrest (AID 2282918); settings: high-content imaging, actives raise or lower the signal
# In short: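 Using high-content imaging of fixed HepG2 cells, phospho-histone H3 signal was measured following a 72 hr incubation with ten-point compound dilutions up to 200 uM. DMSO served as the negative control and baseline for bidirectional curve fitting.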
# [14] = APR_HepG2_MicrotubuleCSK_72hr: Apredica 72-hour HepG2 Assay for Microtubule CSK Stabilty (AID 2282919); settings: HepG2 microtubule cytoskeleton, high-content imaging, actives raise or lower the signal
# In short: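 HepG2 cells were exposed 72 hr to compound at 0.39–200 uM in duplicate (0.5% DMSO final), then fixed and permeabilized. Alpha-tubulin immunofluorescence was imaged by high-content microscopy, with bidirectional fitting against DMSO and taxol as positive control.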
# [15] = APR_HepG2_P-H2AX_24hr: Apredica 24-hour HepG2 Assay for H2AX Phosphorylation (AID 2282920); settings: high-content imaging, actives raise or lower the signal
# In short: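 Human HepG2 liver cells, treated 24 hr with test chemicals (0.39–200 uM, final DMSO 0.5% v/v), are fixed and co-stained for phospho-H2A.x and c-Jun with Hoechst. Imaged intensity is fitted in both directions against DMSO controls.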
# [16] = APR_HepG2_StressKinase_72hr: Apredica 72-hour HepG2 Assay for Stress Kinase (AID 2282921); settings: HepG2 stress kinase (phospho-c-Jun) imaging, actives raise or lower the signal
# In short: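 Cells were exposed for 72 h to ten concentrations (0.39–200 uM, duplicate) at 0.5% v/v DMSO final, then fixed with 3.7% formaldehyde, permeabilized and immunostained for phospho-c-Jun (Cy3 secondary) with Hoechst nuclear counterstain.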
# [17] = APR_HepG2_StressKinase_24hr: Apredica 24-hour HepG2 Assay for Stress Kinase (AID 2282922); settings: HepG2 stress kinase (phospho-c-Jun) imaging, actives raise or lower the signal
# In short: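 HepG2 cells exposed 24 h to 0.39–200 uM compound in duplicate (0.5% v/v DMSO final). Cells fixed in 3.7% formaldehyde, permeabilized and immunostained for phospho-c-Jun; read by high-content fluorescence imaging, fitted bidirectionally against DMSO.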
# [18] = APR_HepG2_p53Act_72hr: Apredica 72-hour HepG2 Assay for p53 Activation (AID 2282923); settings: high-content imaging, actives raise or lower the signal;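 also: average cellular p53 protein immunofluorescence intensity in HepG2 cells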
# In short: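 Cells were dosed for 72 hr with compounds at 0.39–200 uM in duplicate (final DMSO 0.5% v/v), then fixed in 3.7% formaldehyde, permeabilized with Triton X-100 and immunostained for p53 (Cy5) with Hoechst 33342 nuclear counterstain.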
# [19] = APR_HepG2_MitoMass_72hr: Apredica 72-hour HepG2 Assay for Mitochondrial Mass (AID 2282924); settings: high-content imaging, actives raise or lower the signal;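 also: MitoTracker Red CMXRos stain intensity per cell imaged as mitochondrial mass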
# In short: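 HepG2 cells dosed 72 hr at 0.39–200 uM (0.5% DMSO), in duplicate. MitoTracker Red CMXRos 250 nM loaded 30 min before formaldehyde fixation; high-content fluorescence imaging, bidirectional fit versus DMSO.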
compound,measurement,setting,value
O=C(O)CCCOc1ccc(Cl)cc1Cl,outcome,[1],inactive
same,outcome,[2],inactive
same,outcome,[3],inactive
same,outcome,[4],inactive
same,outcome,[5],inactive
same,outcome,[6],inactive
same,outcome,[7],inactive
same,outcome,[8],inactive
same,outcome,[9],inactive
same,outcome,[10],inactive
same,outcome,[11],inactive
same,outcome,[12],inactive
same,outcome,[13],inactive
same,outcome,[14],inactive
same,outcome,[15],inactive
same,outcome,[16],inactive
same,outcome,[17],inactive
same,outcome,[18],inactive
same,outcome,[19],inactive
CCOCN(C(=O)CCl)c1c(C)cccc1CC,AC50,[1],30.6 µM (active)
same,outcome,[2],inactive
same,AC50,[3],33.4 µM (active)
same,AC50,[4],30.5 µM (active)
same,AC50,[5],99.6 µM (active)
same,AC50,[6],50.7 µM (active)
same,AC50,[7],65.1 µM (active)
same,AC50,[8],31.9 µM (active)
same,AC50,[9],29.4 µM (active)
same,AC50,[10],9.99 µM (active)
same,outcome,[11],inactive
same,outcome,[12],inactive
same,AC50,[13],93 µM (active)
same,AC50,[14],13.9 µM (active)
same,AC50,[15],30.9 µM (active)
same,outcome,[16],inactive
same,outcome,[17],inactive
same,outcome,[18],inactive
same,outcome,[19],inactive
CCc1ccc(C(=O)NN(C(=O)c2cc(C)cc(C)c2)C(C)(C)C)cc1,outcome,[1],inactive
same,outcome,[2],inactive
same,outcome,[3],inactive
same,outcome,[4],inactive
same,outcome,[5],inactive
same,outcome,[6],inactive
same,outcome,[7],inactive
same,outcome,[8],inactive
same,outcome,[9],inactive
same,AC50,[10],43.6 µM (active)
same,outcome,[11],inactive
same,outcome,[12],inactive
same,outcome,[13],inactive
same,AC50,[14],51.7 µM (active)
same,outcome,[15],inactive
same,outcome,[16],inactive
same,outcome,[17],inactive
same,outcome,[18],inactive
same,outcome,[19],inactive
CCOC1Oc2ccc(OS(C)(=O)=O)cc2C1(C)C (configuration not stated),outcome,[1],inactive
same,outcome,[2],inactive
same,outcome,[3],inactive
same,outcome,[4],inactive
same,outcome,[5],inactive
same,outcome,[6],inactive
same,outcome,[7],inactive
same,outcome,[9],inactive
same,AC50,[10],46.1 µM (active)
same,outcome,[11],inactive
same,outcome,[12],inactive
same,outcome,[13],inactive
same,outcome,[14],inactive
same,outcome,[15],inactive
same,outcome,[16],inactive
same,outcome,[17],inactive
same,outcome,[19],inactive
COP(=O)(OC)OC=C(Cl)Cl,AC50,[1],99.1 µM (active)
same,outcome,[2],inactive
same,outcome,[3],inactive
same,AC50,[4],58.9 µM (active)
same,outcome,[5],inactive
same,outcome,[6],inactive
same,outcome,[7],inactive
same,outcome,[9],inactive
same,AC50,[10],78 µM (active)
same,outcome,[11],inactive
same,outcome,[12],inactive
same,outcome,[13],inactive
same,outcome,[14],inactive
same,AC50,[15],76.2 µM (active)
same,outcome,[16],inactive
same,outcome,[17],inactive
same,outcome,[19],inactive
O=C(NC(=O)c1c(F)cccc1F)Nc1ccc(OC(F)(F)C(F)OC(F)(F)F)c(Cl)c1 (configuration not stated),outcome,[1],inactive
same,outcome,[2],inactive
same,outcome,[3],inactive
same,outcome,[4],inactive
same,outcome,[5],inactive
same,outcome,[6],inactive
same,outcome,[7],inactive
same,outcome,[9],inactive
same,outcome,[10],inactive
same,outcome,[11],inactive
same,outcome,[12],inactive
same,outcome,[13],inactive
same,outcome,[14],inactive
same,outcome,[15],inactive
same,outcome,[16],inactive
same,outcome,[17],inactive
same,outcome,[19],inactive
CCN(CC)C(=O)SCc1ccc(Cl)cc1,outcome,[1],inactive
same,outcome,[2],inactive
same,outcome,[3],inactive
same,outcome,[4],inactive
same,outcome,[5],inactive
same,AC50,[6],22.8 µM (active)
same,outcome,[7],inactive
same,outcome,[8],inactive
same,outcome,[9],inactive
same,outcome,[10],inactive
same,outcome,[11],inactive
same,outcome,[12],inactive
same,outcome,[13],inactive
same,outcome,[14],inactive
same,outcome,[15],inactive
same,outcome,[16],inactive
same,outcome,[17],inactive
same,outcome,[18],inactive
same,outcome,[19],inactive
